Source: PubChem BioAssay (NCI)
This is part of a sample that, as a whole, favours compounds with a hit. Of some 79,000 tested, about 15% had one in any assay. Values without a mark were called inactive. Activity calls are given as the source filed them. Rule as the data show it: active = growth inhibition above about 70%; inactive = the rest.

Assay: NCI Yeast Anticancer Drug Screen. Data for the CLN2oe strain (AID 163);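 also: 0% = growth of vehicle-only control cultures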
Details: S. cerevisiae CLN2oe strain, stronger effect = higher value
Protocol: Growth inhibition of yeast strains with defined genetic alterations is measured as a screen for potential anti-cancer activity. Selected strains with alterations in DNA damage repair or cell cycle control were exposed to compounds and growth inhibition was measured relative to vehicle treated controls. The strain used in this assay is CLN2oe

Compound	growth inhibition (at 1.2 µM) [%]	growth inhibition (at 3.7 µM) [%]	growth inhibition (at 11.0 µM) [%]	growth inhibition (at 33.0 µM)	growth inhibition (at 100.0 µM)
CCC(c1ccc(O)cc1)C(CC)c1ccc(OCCN)cc1 (stereo not given)	-1	-4	5	19%	83% (active)
CCN(CC)CCNC(=O)c1nn(-c2ccc(Cl)cc2)c2c1CCc1cc(OC)ccc1-2	-12	11	6	5%	80% (active)
Nc1ccc(S(=O)(=O)Nc2ccc(Nc3c4ccccc4nc4ccccc34)cc2)cc1	-29	-5	-15	4%	33%
O=C1C(Cl)=C(Cl)C(Cl)(Cl)C(Cl)C1(Cl)Cl (stereo not given)	15	38	54	99% (active)	99% (active)
C(=N/NC1=NCCN1)/c1c2ccccc2c(/C=N\NC2=NCCN2)c2ccccc12	-2	-12	13	58%	84% (active)
O=C(/C=C/c1cccc2ccccc12)c1ccc(Cl)cc1	5	4	-27	-35%	-43%
O=Cc1coc2ccccc2c1=O	-1	25	27	2%	40%
CCCCCCCCCCCc1nc(N)n[nH]1	-3	-6	-13	16%	82% (active)
